# The supplement of paper PMC12808144
# Values without a mark were called inactive.
# Test system: Mel-DCC-11
# Assay: cell viability relative to DMSO control (fraction of DMSO control); higher = less cytotoxic, active = 0.5 or less
# Details: 1 µM; 120 h
# In short: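 A library of 315 approved anti-cancer drugs (TargetMol) was acoustically pre-spotted into 384-well plates and tested at 1 µM in duplicate for 120 h. Cells were added in 40 µl per well: NHEM-hTERT immortalized melanocytes at 2500/well, and patient-derived Mel-DCC-11 and its resistant subline Mel-DCC-11-R at 1500/well. The subline was tested both alone and with 8 µM of its selecting drug. Viability was read by ATPlite 1step luminescence, normalised to DMSO controls and averaged over duplicates.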
row,Compound,cell viability
1,CS(=O)(=O)CCNCc1ccc(-c2ccc3ncnc(Nc4ccc(OCc5cccc(F)c5)c(Cl)c4)c3c2)o1.Cc1ccc(S(=O)(=O)O)cc1.Cc1ccc(S(=O)(=O)O)cc1 [Lapatinib Ditosylate],1.29
2,CCN1CCN(Cc2ccc(Nc3ncc(F)c(-c4cc(F)c5nc(C)n(C(C)C)c5c4)n3)nc2)CC1 [Abemaciclib],0.405 (active)
3,S=c1nc[nH]c2nc[nH]c12 [Mercaptopurine],0.611
4,Nc1nc(F)nc2c1ncn2[C@@H]1O[C@H](COP(=O)(O)O)[C@@H](O)[C@@H]1O [Fludarabine Phosphate],1.49
5,Cc1cn(-c2cc(NC(=O)c3ccc(C)c(Nc4nccc(-c5cccnc5)n4)c3)cc(C(F)(F)F)c2)cn1 [Nilotinib],1.13
6,Nc1nc(F)nc2c1ncn2[C@@H]1O[C@H](CO)[C@@H](O)[C@@H]1O [Fludarabine],1.15
7,Cc1cn(-c2cc(NC(=O)c3ccc(C)c(Nc4nccc(-c5cnccn5)n4)c3)cc(C(F)(F)F)c2)cn1 [Radotinib],0.995
8,COc1cc2nccc(Oc3ccc(NC(=O)Nc4cc(C)on4)c(Cl)c3)c2cc1OC [Tivozanib],1.13
9,O=C(NC(Cc1cc(=O)[nH]c2ccccc12)C(=O)O)c1ccc(Cl)cc1 (stereo unspecified) [Rebamipide],1.15
10,Cn1cnc2c(F)c(Nc3ccc(Br)cc3F)c(C(=O)NOCCO)cc21 [Binimetinib],0.195 (active)
11,C=C(c1ccc(C(=O)O)cc1)c1cc2c(cc1C)C(C)(C)CCC2(C)C [Bexarotene],1.77
